Measurements published in the supplement of paper PMC10646978.
± gives the standard deviation.

Assays:
Conditions in all cases: modulator concentration 10 µM
[1] = test system: RAW-Dual (murine macrophage reporter line); assay: NF-kB reporter (SEAP) activity fold change vs agonist alone; higher = enhanced NF-kB activity
Summary of the method: (§1)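 RAW-Dual murine macrophage reporter cells were plated at 50 000 per well in 384-well plates, pin-transferred compound to 10 μM final, and pre-incubated for 1 hour at 37 °C before a PRR agonist was added and the cells incubated overnight. NF-κB activity was read from supernatant SEAP with QUANTI-Blue at 620 nm absorbance, and IRF activity from Lucia luciferase with QUANTI-Luc by luminescence. Each signal was expressed as fold change by dividing by the mean agonist-only control on the same plate. Two replicate plates were averaged, with errors obtained by propagation.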

[2] = test system: RAW-Dual (murine macrophage reporter line); assay: IRF reporter (Lucia luciferase) activity fold change vs agonist alone; higher = enhanced IRF activity
Summary of the method: as §1

[3] = test system: RAW-Dual (murine macrophage reporter line); assay: viability score (confluency relative to resting cells, overnight) (fraction); higher = more viable, active = viable (0.7 or more)
Summary of the method: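 Two confluency masks, generated with IncuCyte software over all imaged wells, were applied to IncuCyte images of RAW-Dual macrophages. The cells, in 384-well plates, had been exposed overnight to 10 μM final compound. The viability score is confluency as a fraction of resting cells, and a compound met the cutoff only with both masks above 70% of resting cells.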

[4] = agonist: CpG ODN 1826 0.5 ug/mL

| SMILES | NF-kB reporter [1, 4] | NF-kB reporter ([1]; agonist: LPS 0.1 ug/mL) | NF-kB reporter ([1]; agonist: MPLA […]) | IRF reporter ([2]; agonist: 3'3'-cGAMP 10 ug/mL) | IRF reporter ([2]; agonist: LPS 0.1 ug/mL) | IRF reporter ([2]; agonist: MPLA […]) | viability score [3] |
| --- | --- | --- | --- | --- | --- | --- | --- |
| CC1=NN(c2ccc(S(N)(=O)=O)cc2)C(=O)C1=Cc1ccc(N(C)C)cc1 | 1.02 ± 0.15 | 0.967 ± 0.063 | 0.947 ± 0.04 | 0.794 ± 0.2 | 0.899 ± 0.052 | 0.892 ± 0.06 | 1 (active) |
| OC1C=C2CCN3Cc4cc5c(cc4C(C1O)C23)OCO5 (stereo not given) | 1.1 ± 0.099 | 0.352 ± 0.029 | 1.35 ± 0.14 | 0.678 ± 0.062 | 0.751 ± 0.072 | 1.04 ± 0.19 | 0.71 (active) |
| COc1cc2c(cc1OC)CC(=O)N(CCCN(C)C[C@H]1Cc3cc(OC)c(OC)cc31)CC2.Cl | 0.713 ± 0.056 | 0.855 ± 0.07 | 1.06 ± 0.097 | 0.962 ± 0.05 | 1.41 ± 0.11 | 1.57 ± 0.18 | 1.01 (active) |
| O=C(NCC1(c2ccc(F)cc2)CCOCC1)c1cnc2ccccc2n1 | 1.01 ± 0.05 | 1.1 ± 0.094 | 1.02 ± 0.12 | 1.08 ± 0.06 | 1.2 ± 0.093 | 1.42 ± 0.12 | 1.01 (active) |
| CNCCCC12CCC(c3ccccc31)c1ccccc12.Cl | 0.507 ± 0.083 | 1.1 ± 0.24 | 1.32 ± 0.074 | 0.542 ± 0.038 | 1.36 ± 0.34 | 2.48 ± 0.34 | 0.29 (inactive) |
| CCOC(=O)C(=NNc1ccccc1[N+](=O)[O-])C(=O)CSc1ccc(C)cc1 | 0.697 ± 0.046 | 0.789 ± 0.049 | 0.919 ± 0.056 | 0.154 ± 0.0098 | 1.14 ± 0.083 | 1.14 ± 0.12 | 1 (active) |
| Cl.N=C(N)NCCC[C@H](N)C(=O)O | 1.12 ± 0.27 | 0.995 ± 0.08 | 1.03 ± 0.081 | 0.896 ± 0.036 | 1.38 ± 0.15 | 1.2 ± 0.23 | 1.01 (active) |
| COc1ccc(CCNC(=O)NCc2nnc3n2CCC(C(F)(F)F)C3)cc1 (stereo not given) | 0.951 ± 0.067 | 1.02 ± 0.088 | 0.947 ± 0.072 | 1.05 ± 0.072 | 1.17 ± 0.07 | 1.12 ± 0.23 | 1.01 (active) |
| Cc1cc(Nc2cc(CN3CCOCC3)c3nc(C)c(Cc4ccc(Cl)cc4F)n3n2)[nH]n1 | 2.15 ± 0.29 | 1.46 ± 0.39 | 1.59 ± 0.13 | 0.291 ± 0.025 | 0.884 ± 0.16 | 2.72 ± 0.31 | 0.0653 (inactive) |
| CCS(=O)(=O)N1CCC(Oc2cc(C)nc(C)n2)CC1 | 1.23 ± 0.07 | 0.996 ± 0.086 | 0.963 ± 0.046 | 0.982 ± 0.05 | 1.05 ± 0.049 | 0.916 ± 0.093 | 0.997 (active) |
| COC(=O)C1=CN(CC2CCCO2)C=C(C(=O)OC)C1c1ccccc1Br (stereo not given) | 1.08 ± 0.23 | 0.956 ± 0.094 | 1.01 ± 0.11 | 0.956 ± 0.032 | 1.18 ± 0.21 | 1.05 ± 0.11 | 0.726 (active) |
| O=C(O)CCCNc1c(C(=O)Nc2ccc(Cl)cc2)cc([N+](=O)[O-])cc1[N+](=O)[O-] | 0.817 ± 0.065 | 0.813 ± 0.057 | 0.942 ± 0.049 | 0.629 ± 0.022 | 1.11 ± 0.12 | 1.42 ± 0.24 | 0.511 (inactive) |
| Cl.O=C1CN2Cc3c(ccc(Cl)c3Cl)NC2=N1 | 0.954 ± 0.13 | 0.963 ± 0.17 | 0.96 ± 0.077 | 0.959 ± 0.051 | 1.24 ± 0.29 | 0.993 ± 0.2 | 1.01 (active) |
| O=C(NCC(O)(c1ccccc1)C(F)(F)F)c1ccc(Br)o1 (stereo not given) | 0.943 ± 0.054 | 0.86 ± 0.12 | 0.929 ± 0.036 | 0.858 ± 0.038 | 1.04 ± 0.065 | 1.05 ± 0.15 | 0.948 (active) |
| CC(C)(C)N1CC(c2nc3ccccc3n2Cc2c(F)cccc2Cl)CC1=O (stereo not given) | 1.28 ± 0.094 | 1.1 ± 0.088 | 0.901 ± 0.041 | 1.2 ± 0.06 | 1.15 ± 0.1 | 1.28 ± 0.19 | 0.974 (active) |
